Screening data: PubChem BioAssay, National Center for Advancing Translational Sciences (NCATS)
Most compounds without a hit are left out; they make up all but 2.2% or so of the library.
Nrf2 inh: blocks Nrf2 signaling; A549 ARE-Fluc reporter, luciferase luminescence, 18-24 h; Potency, µM (series often up to 46 µM), for inactives: at the top dose activity change, negative = inhibition, most hits filed as inhibitors; actives 2.1% (n = 360,000); AID 504444; note: % is set by controls: 0 for no effect and ±100 for the full control effect; nearly all actives have a fitted effect of over 60% in size
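A549 ARE_Fluc cells (5000/well, 5% FBS OPTI-MEM) pre-incubated 2 h, then treated with compounds 18-24 h at 37C/5% CO2 in concentration-response. CellTiter-Fluor viability read first; BugLite luciferase luminescence after 15 min at room temperature gives Nrf2 activity.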
Nrf2 activator: Nrf2 pathway activation; AREc32 ARE-luciferase reporter (MCF7-derived line), luminescence, 24 h; Potency, µM (highest dose often 46.1 µM), without a hit: at the highest dose activation, usual class: activators; actives 0.31% (n = 410,000); note: % of control where 0% means no effect; nearly all actives have a fitted effect of over 65% in size
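Luminescent ARE reporter assay in AREc32_Fluc cells: overnight plating at 37 deg C, 24 hr compound incubation, Steady-Glo added, 30 min RT before reading.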
A549 tox-1: counter-screen for Nrf2 inhibitors: cytotoxicity in A549 cells | A549 ARE-Fluc cells, CellTiter-Fluor viability, 18-24 h | Potency, µM (titrated, usually from 46 µM), without a hit: at the highest dose activity change, negative = cytotoxicity, most hits filed as inhibitors | actives 0.16% (n = 390,000); note: % is set by controls: 0 for no effect and ±100 for the full control effect
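Cytotoxicity counterscreen: CellTiter-Fluor fluorescence was measured in A549 ARE_Fluc cells after 18-24 h of compound exposure in a concentration series. The subsequent BugLite luminescent read reports ARE-luciferase activity.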
Pin1 inh: blocks the human prolyl isomerase Pin1. Q13526. Pin1 FP peptide displacement, HiFluor488, 10 min. Potency, µM (top dose mostly 115 µM), for the others: at the top dose activity, negative = inhibition, hits mostly inhibitors. actives 0.009% (n = 390,000); active = well fitted inhibition curve with a large enough effect in the polarisation, with a control signal flat, not every such curve was filed as active; inconclusive = small, poorly fitted or top-dose-only effect, or effect the other way, or a change in a side signal; inactive = no such curve, though single readings can be large or run the other way; the % refers to the polarisation; note: % is set by controls: 0 for no effect and ±100 for the full control effect
Target sequence (Q13526 whole entry, looked up): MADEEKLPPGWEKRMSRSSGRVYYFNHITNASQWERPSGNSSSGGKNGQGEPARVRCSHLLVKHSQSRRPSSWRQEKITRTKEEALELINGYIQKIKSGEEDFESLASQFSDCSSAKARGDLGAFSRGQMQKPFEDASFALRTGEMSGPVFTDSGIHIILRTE
FLuc enzyme inh: counter-screen for Nrf2 inhibitors: firefly luciferase enzyme inhibition; purified firefly luciferase, luminescence inhibition; Potency, µM (titrated, usually from 57.5 µM), for inactives: at the highest dose activity change, negative = inhibition, hits mostly inhibitors; shares compounds with Nrf2 inh; actives 4% (n = 1,400); AID 720522; note: % is set by controls: 0 for no effect and ±100 for the full control effect; nearly all actives have a fitted effect of over 65% in size
Target sequence (P08659 whole entry, looked up): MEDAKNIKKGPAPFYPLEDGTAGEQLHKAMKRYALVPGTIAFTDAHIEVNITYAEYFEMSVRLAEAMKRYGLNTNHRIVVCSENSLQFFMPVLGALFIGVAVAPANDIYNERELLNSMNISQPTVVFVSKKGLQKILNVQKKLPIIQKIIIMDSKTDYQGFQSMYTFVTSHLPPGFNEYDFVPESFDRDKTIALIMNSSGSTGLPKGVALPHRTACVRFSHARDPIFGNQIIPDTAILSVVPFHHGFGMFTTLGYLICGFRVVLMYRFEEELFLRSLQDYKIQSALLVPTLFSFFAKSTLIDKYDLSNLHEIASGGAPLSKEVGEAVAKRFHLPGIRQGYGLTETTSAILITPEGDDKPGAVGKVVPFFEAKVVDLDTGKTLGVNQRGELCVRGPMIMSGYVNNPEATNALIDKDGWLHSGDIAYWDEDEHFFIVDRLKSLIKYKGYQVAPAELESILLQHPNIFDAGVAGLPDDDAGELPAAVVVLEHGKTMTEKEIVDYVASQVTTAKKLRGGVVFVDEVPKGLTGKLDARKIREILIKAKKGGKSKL
A549 tox-2: A549 cytotoxicity, Nrf2 inhibitor counterscreen | shares compounds with Nrf2 inh | A549 ARE-Fluc cells, cytotoxicity counterscreen | Potency, µM (doses to about 46.1 µM), without a hit: at the highest dose activity change, negative = cytotoxicity, usual class: inhibitors | actives 2% (n = 1,400);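 note: cells exposed to compounds for 18 to 24 hours; % is set by controls: 0 for no effect and ±100 for the full control effect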
Nrf2 ARE inh: Nrf2 inhibition confirmed, A549 ARE-luciferase | shares compounds with Nrf2 inh | A549 ARE-firefly luciferase reporter, luminescence | actives 74% (n = 1,400) | Potency, µM (series often up to 46.1 µM), for the others: at the top dose activity change, negative = inhibition, most hits filed as inhibitors; note: % is set by controls: 0 for no effect and ±100 for the full control effect; nearly all actives have a fitted effect of over 65% in size
An asterisk follows results filed as active; ? = inconclusive; / = no result given; [ ] = another dose, or the depositor's remark. Unless noted, calls come from the whole dose curve; as a rule, active = well fitted curve in the direction sought with a large enough effect; inconclusive = small, poorly fitted or top-dose-only effect, or another doubt; inactive = no such curve, though single readings can be large; an effect the other way counts as inactive or inconclusive. Potency is the fitted concentration of half-maximal effect.

SMILES | Nrf2 inh | Nrf2 activator | A549 tox-1 | Pin1 inh | FLuc enzyme inh | A549 tox-2 | Nrf2 ARE inh
Cc1ccc(S(=O)(=O)n2cnc3cc([N+](=O)[O-])ccc32)cc1C | -13.5% | 0.3% | -1.8% | -8.5% | / | / | /
Cc1ccnc(SCC(=O)Nc2sc3c(c2C#N)CCCC3)n1 | 9.2µM* | 3.7% | -20.8% | -1.7% | -4.0% | -20.0% | /
CC(C)(CNC(=O)CO/N=C1/C=C2CCC3C(C(O)C[C@@]4(C)C3CC[C@]4(O)C(=O)CO)[C@@]2(C)CC1)C(O)C(=O)O (stereo partly drawn) | 1.84µM* | 0.3% | -3.0% | -5.2% | -1.7% | -1.7% | /
COc1cc(NC(=O)c2ccccc2)c(OC)cc1Cl | -4.3% | 15.7% | -1.3% | -5.5% | / | / | /
O=C(Nc1ccc(Br)cc1)c1cccc(OC(=S)N2CCOCC2)c1 | 16.4µM* | 3.2% | -15.2% | -1.1% | / | / | /
O=C(OCC#CCSc1nnc(-c2cccc3ccccc23)o1)c1ccc(F)nc1 | 7.8% | / | -10.0% | 9.5% | / | / | /
O=C(CCCN1C(=O)/C(=C/c2ccccc2Cl)SC1=S)NNC(=O)c1ccc(Cl)cc1Cl | 6.51µM* | -2.2% | -0.3% | 39.9% | -11.9% | -19.4% | 7.31µM*
Cc1cc(S(=O)(=O)Nc2ccc3ccccc3c2)c(C)s1 | -114.0% | 0.2% | ? | ? | / | / | /
COc1ccc2nc(N3C(=O)C(O)=C(C(=O)c4ccco4)C3c3ccc(C)o3)sc2c1 (stereo not drawn) | ? | 11.4% | ? | ? | / | / | /
COc1cccc(OCCSc2nc3ccccc3n2CC(=O)N2CCOCC2)c1 | ? | -0.2% | -5.6% | 5.1% | / | / | /
CCCC(=O)O[C@]1(C(=O)CO)CC[C@H]2[C@@H]3CCC4=CC(=O)CC[C@]4(C)[C@H]3[C@@H](O)C[C@@]21C | 0.0231µM* | -0.7% | -3.4% | ? | 1.1% | -8.0% | 0.0146µM*
COc1ccc(C(=O)N/N=C/c2ccccn2)cc1OC | ? | 0.1% | -5.4% | 1.6% | / | / | /
COc1cc(NC(=O)CSc2nc(-c3ccco3)cc(C(F)(F)F)n2)cc(OC)c1OC | 9.2µM* | -0.1% | -14.2% | -2.7% | 4.6% | -12.4% | ?
COc1ccccc1C(=O)N1CCN(Cc2ccc3c(c2)OCO3)CC1 | 20.6% | -1.0% | 1.1% | -9.3% | / | / | /
COc1ccc(S(=O)(=O)c2cn(C)c3cc(N4CCCCCC4)c(F)cc3c2=O)cc1 | ? | -0.6% | -23.8% | -3.9% | / | / | /
Cn1c(=O)oc2cc(S(=O)(=O)NC(Cc3ccccc3)C(=O)Nc3ccc(F)cc3)ccc21 (stereo not drawn) | -9.5% | 0.6% | 1.5% | 15.1% | / | / | /
CC1CC=CC2C1C(=O)N(Cc1ccccc1)C2c1cccc([N+](=O)[O-])c1 (stereo not drawn) | -3.7% | / | -3.0% | -1.8% | / | / | /
CCOc1ccc(-n2c(-c3ccccc3)c[n+]3c2CCCCC3)cc1 | 2.06µM* | 0.3% | -18.0% | -3.7% | -0.4% | -14.3% | 5.8µM*
CCOc1ccc(C(=O)Nc2ccc(S(=O)(=O)N(Cc3ccccc3)c3ccccc3)cc2)cc1 | 2.06µM* | -1.1% | -10.1% | 11.0% | -0.9% | -0.7% | 1.64µM*
Cn1c(=O)c2c(nc(NCc3ccco3)n2C/C=C/c2ccccc2)n(C)c1=O | 4.11µM* | 5.0% | ? | ? | 0.2% | -18.9% | 7.31µM*
COc1cccc(CNC(=O)c2ccc(-c3nc(CS(=O)c4ccccc4)c(C)o3)cc2)c1 (stereo not drawn) | -4.7% | 6.5% | 10.5% | 1.0% | / | / | /
Cc1cc(C)c(NC(=O)CSc2ncc3c(n2)-c2cc(Cl)ccc2N(C)S3(=O)=O)c(C)c1 | 4.61µM* | -1.2% | -18.2% | 3.8% | 3.5% | -19.1% | 30.1%
COc1ccc(S(=O)(=O)N(Cc2nc(-c3ccc(C)cc3)no2)C2CCCCC2)cc1 | 7.2% | 4.6% | 10.9% | 0.6% | / | / | /
O=C(Nc1nc(-c2ccc(S(=O)(=O)N3CCOCC3)cc2)cs1)c1ccccc1 | 4.61µM* | 5.1% | -16.7% | 22.1% | ? | 2.5% | /
COc1cc(Cl)c(NS(=O)(=O)c2ccc3c(c2)CC(C)N3C(=O)C2CCC2)c(OC)c1 (stereo not drawn) | 9.2µM* | -1.3% | -22.5% | 0.2% | 0.4% | -10.7% | 8.2µM*
SMILES | Nrf2 inh | Nrf2 activator | A549 tox-1 | Pin1 inh | FLuc enzyme inh | A549 tox-2 | Nrf2 ARE inh
CCOc1ccccc1C(=O)NCC(=O)N1CCN(Cc2ccc3c(c2)OCO3)CC1 | 4.61µM* | 2.5% | -4.1% | -2.8% | -1.0% | -0.6% | 5.17µM*
CN(Cc1cnc2nc(N)nc(N)c2n1)c1ccc(C(=O)NC(CCC(=O)O)C(=O)O)c2ccccc12 (stereo not drawn) | 0.0411µM* | 0.1% | -23.4% | ? | -19.8% | -18.4% | 0.0326µM*
Cc1ccc(-n2c(-c3ccc(Br)cc3)c[n+]3c2CCc2ccc4cccnc4c2-3)cc1 | 2.91µM* | 5.7% | -22.1% | 0.9% | -9.7% | ? | 5.8µM*
CCc1cccc(NC(=O)C2CCCN2S(=O)(=O)c2ccc3nc(-c4ccccc4)[nH]c3c2)c1 (stereo not drawn) | ? | -0.5% | -18.8% | 18.4% | / | / | /
N#Cc1cc(-c2ccccc2)[nH]c1-c1nccc2ccccc12 | 9.2µM* | 0.2% | -13.7% | ? | -12.4% | -3.7% | ?
N#C/C(=N\Nc1cccc(C(F)(F)F)c1)C(=O)c1ccsc1 | ? | 14.7% | -17.8% | -1.3% | 21.3µM* | ? | /
CCc1nnc(NC(=O)CCC(=O)N2CCN(Cc3ccc(C)cc3C)CC2)s1 | -2.0% | 4.1% | 1.0% | -4.6% | / | / | /
Cc1ccc(NC(=O)Nc2nnc(N(C)C3CCCCC3)s2)c(Cl)c1 | -4.9% | 0.4% | 3.9% | 7.0% | / | / | /
O=C(Nc1ccccc1)N(Cc1c[nH]c2ccccc12)C1CCCCCC1 | ? | 10.1% | -3.1% | 6.1% | / | / | /
CCCCOc1ccc(C2c3c(oc4ccc(C)cc4c3=O)C(=O)N2CCCN(C)C)cc1OCC (stereo not drawn) | 15.7% | 0.4% | 1.0% | 6.3% | / | / | /
C(=C\c1ccnc2ccccc12)/c1cc2c3c(c1)CCCN3CCC2 | / | / | / | / | -24.8% | -16.1% | 7.31µM*
O=S(=O)(c1cccnc1)N1CCN(c2nc(-c3cccs3)nc3ccccc23)CC1 | ? | / | -17.3% | 5.8% | / | / | /
CC1(C)COCN1S(=O)(=O)c1ccc(C(=O)Nc2nnc(-c3ccc(Cl)s3)o2)cc1 | 6.31µM* | -0.9% | ? | 3.7% | -14.7% | ? | 5.17µM*
CSc1nn(CC(=O)Nc2ccccc2F)c(N)c1S(=O)(=O)c1ccccc1 | ? | 0.4% | 2.4% | -0.1% | / | / | /
O=C(CNC(=O)c1ccc2ccccc2c1)OC(C(=O)Nc1cc(C(F)(F)F)ccc1Cl)c1ccccc1 (stereo not drawn) | 2.5% | / | 9.8% | 12.1% | / | / | /
O=[N+]([O-])c1ccc(C[n+]2ccc(Cc3ccccc3)cc2)cc1 | ? | -0.2% | 0.9% | -0.1% | / | / | /
CCOC(=O)C1=C(CSc2nc3ccccc3s2)NC(=O)NC1c1ccc(OC)cc1 (stereo not drawn) | 5.8µM* | 0.2% | ? | 73.3% | -20.3% | ? | /
